Bioassay records: PubChem, National Center for Advancing Translational Sciences (NCATS)
A selection: hits, their analogues and other compounds. The true share with any hit is near 18%.
VP16 counter: inhibits Gal4-VP16 luciferase reporter, ROR gamma counter-screen | Drosophila S2 Gal4-VP16 UAS-luciferase, luminescence, 20 h | AID 2546 | Potency, µM (titrated, usually from 53.6 µM), inactives show top-dose activity, negative = inhibition, usual class: inhibitors | 310,000 compounds, 3.5% hits;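 note: Gal4-VP16 expression switched on by copper sulfate through the metallothionein promoter; potency is the fitted concentration of half-maximal effect; nearly all actives have a fitted effect of over 50% in size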
RORg inh: blocks mouse ROR gamma transcriptional activity; Potency, µM (top dose mostly 53.6 µM), without a hit: at the highest dose activity change, negative = inhibition, usual class: inhibitors; 310,000 compounds, 5.4% hits; P51450; Drosophila S2 Gal4-RORgamma UAS-luciferase reporter, 20 h; note: potency is the fitted concentration of half-maximal effect; nearly all actives have a fitted effect of over 60% in size
Target sequence (P51450 whole entry, looked up, the tested form may be a part): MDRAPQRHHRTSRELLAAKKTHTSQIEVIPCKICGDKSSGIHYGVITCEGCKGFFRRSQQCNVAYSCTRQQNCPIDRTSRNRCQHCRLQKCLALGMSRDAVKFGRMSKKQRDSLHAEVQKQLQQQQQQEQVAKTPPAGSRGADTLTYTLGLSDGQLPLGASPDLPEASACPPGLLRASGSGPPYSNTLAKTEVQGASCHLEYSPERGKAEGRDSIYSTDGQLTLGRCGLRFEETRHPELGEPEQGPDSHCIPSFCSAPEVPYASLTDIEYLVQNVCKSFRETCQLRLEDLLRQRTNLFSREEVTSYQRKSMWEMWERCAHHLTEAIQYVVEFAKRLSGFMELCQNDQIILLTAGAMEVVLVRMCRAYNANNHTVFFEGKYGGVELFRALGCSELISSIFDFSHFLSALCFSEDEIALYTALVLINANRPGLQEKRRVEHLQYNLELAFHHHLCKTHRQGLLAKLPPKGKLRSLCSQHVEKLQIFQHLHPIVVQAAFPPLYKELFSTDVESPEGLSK
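Compounds are pin-transferred onto Drosophila Schneider cells expressing a copper-inducible Gal4–ROR gamma transactivation domain fusion. After 1 hr, copper sulfate is added to 700 uM final; luciferase is read 20 hr later.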
LDHA inh: LDHA (human) enzyme inhibition; purified LDHA, NADH/diaphorase-resazurin fluorescence; hits give low values; activity change, % (values are at about 110 or 230 µM); 480,000 compounds, 0.15% hits; AID 1347041; in the data active = activity change below about -30%; inconclusive = mostly about -25% to -30%;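 note: plate controls were DMSO wells for no effect and wells without enzyme for full effect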
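Resorufin fluorescence (ex540/em590), read at 0 and 20 min after diaphorase/resazurin addition, reports the NADH left after a 5 min room-temperature reaction of 2 nM human LDH5 with 0.06 mM NADH and 0.2 mM pyruvate.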
TDP1 cell noCPT: qHTS for Inhibitors of human tyrosyl-DNA phosphodiesterase 1 (TDP1): qHTS in cells in absence of CPT; DT40 Tdp1-/- hTDP1 cells, no CPT, ATP luminescence, 48 h; 420,000 compounds, 15% hits; Potency, µM (top dose mostly 46.2 µM), for inactives: at the highest dose activity change, negative = growth inhibition, hits mostly inhibitors; AID 686978, 2013; note: potency is the fitted concentration of half-maximal effect; nearly all actives have a fitted effect of over 55% in size
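Cells were dispensed at 400 per well, compounds added by pin tool, plates incubated ≥48 hr at 37 °C, then CellTiter-Glo added for 30 min at room temperature before luminescence reading. Line: DT40 Tdp1-/- complemented with hTDP1; camptothecin omitted.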
TDP1 cell CPT: DT40-hTDP1 cell growth loss with CPT. chicken DT40 Tdp1-/-;hTDP1 cells + 20 nM CPT, ATP luminescence, 48 h. Potency, µM (top dose mostly 46.2 µM), without a hit: at the highest dose activity change, negative = growth inhibition, actives largely listed as inhibitors. 420,000 compounds, 12% hits; note: potency is the fitted concentration of half-maximal effect; nearly all actives have a fitted effect of over 55% in size
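Chicken DT40 Tdp1-/- cells complemented with human TDP1, 400 cells/well, exposed to compounds plus 20 nM camptothecin for at least 48 h at 37 C; viability read as ATP content by CellTiter-Glo luminescence.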
IL-1B inflam inh: inhibitors of inflammasome signaling (IL-1 beta secretion); THP-1 LPS/ATP IL-1B secretion, AlphaLISA, 16 h; hits give low values; activity change, % at 57.5 µM; 360,000 compounds, 4.7% hits; AID 743279; in the data active = activity change below about -50%; inconclusive = mostly about -30% to -49%
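THP-1 cells pretreated 1 hr with compounds (up to 57.5 uM final), then stimulated with LPS (250 ng/mL final) plus ATP (1.25 mM final); secreted IL-1B measured by AlphaLISA after 16 hr, decreased signal indicating inhibition.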
An asterisk follows results filed as active; u = inconclusive; x = no result given. Unless noted, calls come from the whole dose curve; as a rule, active = well fitted curve in the direction sought with a large enough effect; inconclusive = small, poorly fitted or top-dose-only effect, or another doubt; inactive = no such curve, though single readings can be large; an effect the other way counts as inactive or inconclusive. Unless noted, % is set by controls: 0 for no effect and ±100 for the full control effect.

SMILES | VP16 counter | RORg inh | LDHA inh | TDP1 cell noCPT | TDP1 cell CPT | IL-1B inflam inh
COc1ccc(Nc2ncc(C(=O)Nc3cc(Cl)c(OC)cc3OC)c3ccccc23)cc1 | x | x | -4 | u | u | x
FC(F)(F)c1nnc(-c2ccccc2)nc1Sc1ccc(Cl)cc1 | u | 6.3µM* | -6 | 6.5µM* | 5.2µM* | -98*
S=C(NC1CCCCC1)N1CCN(c2ncccn2)CC1 | -6% | -4% | -9 | 14% | 8% | -4
COc1cccc(C(=O)Nc2ccc3oc(-c4ccc(F)cc4)cc(=O)c3c2)c1 | x | x | -35* | x | x | x
O=C1c2ccc3c4c(ccc(c24)C(=O)N1c1cccc(O)c1)C(=O)N(c1cccc(O)c1)C3=O | u | u | -9 | 6.5µM* | 4.1µM* | -13
Cc1cccc(NS(=O)(=O)c2cccc(C(=O)NCC(c3ccco3)N3CCCCC3)c2)c1 (stereo unspecified) | x | x | -4 | 23µM* | 21µM* | -59*
O=C(O)/C=C/C(=O)Nc1ccc(O)cc1 | 3% | 19% | 13 | -3% | -4% | 0
Cc1cccc(/C=C2\CCC(C3CCCC3)C2=O)c1 (stereo unspecified) | u | -12% | 1 | -10% | 2% | 13
O=C(Nc1ccc(-c2nc3ccccc3[nH]2)cc1)C1CCCO1 (stereo unspecified) | 7.1µM* | 1% | -14 | 15µM* | 18µM* | -15
O=C(N/N=C/c1c(O)ccc2ccccc12)c1ccc[n+](CCO)c1 | -2% | -59% | 19 | u | 29µM* | 103
O=C1/C(=C/c2ccccc2)SC(=S)N1C1CCS(=O)(=O)C1 (stereo unspecified) | u | 10% | 2 | u | 23µM* | 18
CCCCn1c(N)c(N(CCOC)C(=O)CSCc2ccc(Cl)c(Cl)c2)c(=O)[nH]c1=O | x | x | -3 | u | -26% | -13
Cc1cc(F)cc(CC(=O)O)c1 | x | x | -1 | x | x | x
CCc1cccc2c(C(=O)CN3C(=O)CC4(CCCC4)C3=O)c[nH]c12 | x | x | 8 | x | x | x
Cc1sc(NC(=O)C2CCCCC2C(=O)O)c(C(N)=O)c1-c1ccc(C(C)(C)C)cc1 (stereo unspecified) | -8% | u | 0 | -27% | -9% | 15
CCCCC(=O)c1ccc(O)cc1O | x | x | 2 | u | 1% | 1
CC(=O)[C@H]1CCC2C3CC=C4C[C@@H](O)CC[C@]4(C)C3CC[C@@]21C (stereo partly specified) | x | x | 0 | u | 18µM* | 17
Cc1ccc(N2CCN(C(=S)c3ccc(-c4cccc([N+](=O)[O-])c4)o3)CC2)cc1 | 0% | 0% | -9 | -14% | -5% | 0
Cc1ccc(SCc2cc(=O)[nH]c(N3CCN(c4cccc(C(F)(F)F)c4)CC3)n2)cc1 | x | x | 1 | x | x | x
O=C(Nc1cccc(Cl)c1)Nc1nnc(-c2ccncc2)s1 | -11% | u | -19 | 5.8µM* | 7.3µM* | 9
O=C(NCCCn1ccnc1)c1ccc(N2CCCCCC2)c([N+](=O)[O-])c1 | 5% | 12% | -5 | u | 18µM* | -17
O=C(NCCS(=O)(=O)c1ccc(Br)cc1)c1ccc(Cl)cc1 | -6% | 0% | -12 | -2% | -15% | -7
COC(=O)c1[nH]c2c(c1C)C(=O)CC(c1cc(OC)ccc1OC)C2 (stereo unspecified) | -1% | 15% | 0 | 2.9µM* | 3.3µM* | 41
Cc1cccc(C(=O)N[C@H](C(=O)Nc2nc3ccccc3[nH]2)C(C)C)c1 | u | u | 0 | 3.7µM* | 3.3µM* | 91
CC(C)(C)[C@@H]1COC(=O)[C@H](Cc2ccc(F)cc2)CC/C=C\C[C@@H](CC(=O)N(CCO)Cc2ccccc2)C(=O)N1 | x | x | -4 | 23µM* | 5.8µM* | -11
SMILES | VP16 counter | RORg inh | LDHA inh | TDP1 cell noCPT | TDP1 cell CPT | IL-1B inflam inh
Cn1c(NCCc2ccccc2)nc2c1c(=O)n(Cc1ccc(Cl)c(Cl)c1)c(=O)n2C | x | x | -9 | x | x | x
COc1cc(C#N)ccc1OCc1cc(C)ccc1C | x | x | -4 | x | x | x
COc1cc(/C=C2/SC(=O)N(Cc3ccccc3)C2=O)ccc1OCc1ccncc1 | -5% | -6% | -3 | 12µM* | 16µM* | u
CCOc1ccc(/C=N/n2cc(-c3ccccc3)[nH]c2=S)cc1 | u | 1.3µM* | -10 | 5.2µM* | 2.6µM* | -15
COc1ccc(NC(=O)c2cnc(Nc3ccc(C)c(Cl)c3)c3ccccc23)c(OC)c1 | x | x | 7 | -34% | -17% | x
COc1ccc(CCN2C(=O)C=CC2=O)cc1OC | x | x | -2 | 1.3µM* | 0.82µM* | -115*
CCOc1ccc(OCC)c(NC(=O)CN2CCN(CC)CC2)c1 | -1% | -33% | -16 | -20% | -7% | 10
N#C/C(=C\c1cccnc1)c1ccccc1[N+](=O)[O-] | 3% | -24% | -6 | u | -3% | -92*
CCC(=O)Nc1c(-c2cc(=O)oc3ccc(CC)cc23)oc2ccccc12 | x | x | 11 | x | x | x
O=C(NC1CCCCCC1)c1ccc(Oc2nccnc2N2CCCCC2)cc1 | x | x | 3 | x | x | x
Oc1ccc(/C=N/n2c(COc3ccccc3)n[nH]c2=S)c(O)c1 | -2% | -33% | 0 | 13% | -18% | 9
CC(C)NS(=O)(=O)c1ccc(C(=O)NCc2ccc(-c3nc4ccccc4s3)o2)cc1 | x | x | 15 | x | x | x
COc1cc(/C=C/C(=O)OCCOc2ccccc2F)ccc1OC(F)F | x | x | 7 | x | x | x
COCCNC(=O)CCCn1c(=O)c2ccccc2n(Cc2ccccc2C#N)c1=O | -5% | -3% | 0 | 15% | 10% | 35
CCC1CN(C(=O)N2CCC(C(=O)NCc3cccc(C)c3)CC2)c2cc(C)ccc2O1 (stereo unspecified) | x | x | 4 | x | x | x
CN1CCN(C(=O)CCNc2nc(Cl)nc3nc[nH]c23)CC1 | x | x | 5 | x | x | x
COc1ccc(C(=O)/C(=C\c2ccc(C)o2)c2nc3ccccc3o2)cc1 | x | x | 7 | x | x | x
COc1ccc(-c2nc(C)c(C(=O)N3CCN(C(C#N)c4ccc(F)cc4)CC3)s2)cc1OC (stereo unspecified) | x | x | -6 | x | x | x
Nc1c(Br)cc2oc(-c3cccc4ccccc34)nc2c1Br | x | x | 10 | x | x | x
CCn1nc(NS(=O)(=O)c2ccccc2)c2cc3ccccc3nc21 | 11% | -7% | -7 | u | 23µM* | 42
CC(C)n1nc(C(=O)N[C@@H](Cc2ccccc2)C(=O)O)c2ccccc2c1=O | x | x | 1 | x | x | x
COc1cc(CNn2c(C)n[nH]c2=S)cc(Br)c1OCc1ccc(F)cc1 | -2% | 10µM* | -13 | -2% | 2% | 9
CCN(C(=O)C(C)Sc1ccc(S(=O)(=O)N2CCOCC2)cn1)c1ccccc1 (stereo unspecified) | x | x | 0 | 18µM* | u | -13
FC(F)(F)c1cccc(N2CCN(C(=S)NC3CCCCC3)CC2)c1 | u | 16µM* | 2 | 23µM* | u | 7
Cc1cc(C(F)(F)F)nc(SCC(=O)c2cccc([N+](=O)[O-])c2)n1 | -10% | 35% | 0 | -21% | -29% | -6
CC(C)(C)c1ccc(S(=O)(=O)Nc2cccc(C3OCCCO3)c2)cc1 | -22% | u | -4 | 15µM* | 15µM* | 0
